Results taken from ChEMBL document CHEMBL1961873, “Compounds: GSK PKIS; Assays: Nanosyn kinase panel” (2012).

Columns and labels:
[1] = biological target: Ribosomal protein S6 kinase alpha-6 (Homo sapiens) (UniProt Q9UK32); settings: at 1 µM;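 further: each value is a mean inhibition of RSK4 from a GSK PKIS panel screen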
[2] = biological target: T1, Serine/threonine-protein kinase Sgk1 (Homo sapiens) (UniProt O00141); settings: at 0.1 µM
T1 sequence (whole entry): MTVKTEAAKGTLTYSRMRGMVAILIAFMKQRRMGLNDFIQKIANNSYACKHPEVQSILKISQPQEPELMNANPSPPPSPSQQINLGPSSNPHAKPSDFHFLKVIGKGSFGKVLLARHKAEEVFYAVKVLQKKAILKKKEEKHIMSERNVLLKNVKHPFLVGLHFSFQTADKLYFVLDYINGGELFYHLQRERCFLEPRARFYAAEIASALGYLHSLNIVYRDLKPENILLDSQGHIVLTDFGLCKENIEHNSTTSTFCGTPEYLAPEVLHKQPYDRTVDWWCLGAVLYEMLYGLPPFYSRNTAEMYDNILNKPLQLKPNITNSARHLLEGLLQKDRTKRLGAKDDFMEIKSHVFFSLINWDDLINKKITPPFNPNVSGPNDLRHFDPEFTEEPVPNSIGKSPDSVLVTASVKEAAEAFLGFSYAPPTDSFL

[3] = biological target: T1, Serine/threonine-protein kinase Sgk1 (Homo sapiens); settings: at 1 µM
[4] = biological target: T2, Serine/threonine-protein kinase Sgk2 (Homo sapiens) (UniProt Q9HBY8); settings: at 0.1 µM
T2 sequence (whole entry): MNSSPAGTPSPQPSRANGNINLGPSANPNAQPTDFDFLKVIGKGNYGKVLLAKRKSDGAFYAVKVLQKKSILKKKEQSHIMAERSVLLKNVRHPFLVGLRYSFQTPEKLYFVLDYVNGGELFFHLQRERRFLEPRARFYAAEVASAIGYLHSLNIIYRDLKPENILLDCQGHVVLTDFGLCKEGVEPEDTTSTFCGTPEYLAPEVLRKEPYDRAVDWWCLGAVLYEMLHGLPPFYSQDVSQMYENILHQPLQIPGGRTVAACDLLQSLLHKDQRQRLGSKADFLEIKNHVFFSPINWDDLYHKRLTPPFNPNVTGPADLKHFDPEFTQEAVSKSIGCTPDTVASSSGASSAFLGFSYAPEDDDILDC

[5] = biological target: T2, Serine/threonine-protein kinase Sgk2 (Homo sapiens); settings: at 1 µM
[6] = biological target: T3, Serine/threonine-protein kinase Sgk3 (Homo sapiens) (UniProt Q96BR1); settings: at 0.1 µM
T3 sequence (whole entry): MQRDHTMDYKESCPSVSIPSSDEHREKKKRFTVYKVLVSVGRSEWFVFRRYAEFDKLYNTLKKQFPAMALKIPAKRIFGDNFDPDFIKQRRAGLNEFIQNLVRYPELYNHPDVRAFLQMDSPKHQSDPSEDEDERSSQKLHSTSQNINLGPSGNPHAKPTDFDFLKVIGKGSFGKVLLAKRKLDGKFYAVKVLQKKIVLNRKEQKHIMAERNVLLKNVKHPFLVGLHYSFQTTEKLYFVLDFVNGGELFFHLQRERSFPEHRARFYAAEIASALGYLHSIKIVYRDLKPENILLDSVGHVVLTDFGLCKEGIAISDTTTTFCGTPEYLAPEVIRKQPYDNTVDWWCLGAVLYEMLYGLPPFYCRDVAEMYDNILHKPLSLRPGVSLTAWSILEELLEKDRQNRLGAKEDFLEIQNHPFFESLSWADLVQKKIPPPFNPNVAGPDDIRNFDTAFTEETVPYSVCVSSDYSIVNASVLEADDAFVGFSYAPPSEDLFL

[7] = biological target: T3, Serine/threonine-protein kinase Sgk3 (Homo sapiens); settings: at 1 µM
[8] = biological target: 5'-AMP-activated protein kinase catalytic subunit alpha-1 (Homo sapiens) (UniProt Q13131); settings: at 0.1 µM
[9] = biological target: 5'-AMP-activated protein kinase catalytic subunit alpha-1 (Homo sapiens) (UniProt Q13131); settings: at 1 µM
[10] = biological target: 5'-AMP-activated protein kinase catalytic subunit alpha-2 (Homo sapiens) (UniProt P54646); settings: at 0.1 µM
[11] = biological target: 5'-AMP-activated protein kinase catalytic subunit alpha-2 (Homo sapiens) (UniProt P54646); settings: at 1 µM
[12] = biological target: T4, NUAK family SNF1-like kinase 1 (Homo sapiens) (UniProt O60285); settings: at 0.1 µM
T4 sequence (whole entry): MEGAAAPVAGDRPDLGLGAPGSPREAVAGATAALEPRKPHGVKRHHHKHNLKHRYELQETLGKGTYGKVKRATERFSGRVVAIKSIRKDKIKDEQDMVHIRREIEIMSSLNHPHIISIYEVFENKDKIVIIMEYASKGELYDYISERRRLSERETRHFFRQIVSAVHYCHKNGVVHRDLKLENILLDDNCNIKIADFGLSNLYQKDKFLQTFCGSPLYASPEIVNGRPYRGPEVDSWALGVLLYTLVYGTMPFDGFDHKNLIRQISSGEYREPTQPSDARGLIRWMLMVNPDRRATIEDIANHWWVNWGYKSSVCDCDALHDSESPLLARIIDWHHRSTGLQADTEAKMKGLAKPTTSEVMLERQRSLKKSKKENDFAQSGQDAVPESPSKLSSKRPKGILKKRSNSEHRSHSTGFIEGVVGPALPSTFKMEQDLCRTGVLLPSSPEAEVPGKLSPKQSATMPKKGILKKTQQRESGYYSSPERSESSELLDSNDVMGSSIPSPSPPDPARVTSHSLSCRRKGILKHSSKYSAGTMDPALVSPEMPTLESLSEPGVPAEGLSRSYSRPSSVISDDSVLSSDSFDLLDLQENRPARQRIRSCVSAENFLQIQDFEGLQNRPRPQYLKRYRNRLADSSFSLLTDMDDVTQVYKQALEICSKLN

[13] = biological target: T4, NUAK family SNF1-like kinase 1 (Homo sapiens); settings: at 1 µM
[14] = biological target: T5, Serine/threonine-protein kinase BRSK1 (Homo sapiens) (UniProt Q8TDC3); settings: at 0.1 µM
T5 sequence (whole entry): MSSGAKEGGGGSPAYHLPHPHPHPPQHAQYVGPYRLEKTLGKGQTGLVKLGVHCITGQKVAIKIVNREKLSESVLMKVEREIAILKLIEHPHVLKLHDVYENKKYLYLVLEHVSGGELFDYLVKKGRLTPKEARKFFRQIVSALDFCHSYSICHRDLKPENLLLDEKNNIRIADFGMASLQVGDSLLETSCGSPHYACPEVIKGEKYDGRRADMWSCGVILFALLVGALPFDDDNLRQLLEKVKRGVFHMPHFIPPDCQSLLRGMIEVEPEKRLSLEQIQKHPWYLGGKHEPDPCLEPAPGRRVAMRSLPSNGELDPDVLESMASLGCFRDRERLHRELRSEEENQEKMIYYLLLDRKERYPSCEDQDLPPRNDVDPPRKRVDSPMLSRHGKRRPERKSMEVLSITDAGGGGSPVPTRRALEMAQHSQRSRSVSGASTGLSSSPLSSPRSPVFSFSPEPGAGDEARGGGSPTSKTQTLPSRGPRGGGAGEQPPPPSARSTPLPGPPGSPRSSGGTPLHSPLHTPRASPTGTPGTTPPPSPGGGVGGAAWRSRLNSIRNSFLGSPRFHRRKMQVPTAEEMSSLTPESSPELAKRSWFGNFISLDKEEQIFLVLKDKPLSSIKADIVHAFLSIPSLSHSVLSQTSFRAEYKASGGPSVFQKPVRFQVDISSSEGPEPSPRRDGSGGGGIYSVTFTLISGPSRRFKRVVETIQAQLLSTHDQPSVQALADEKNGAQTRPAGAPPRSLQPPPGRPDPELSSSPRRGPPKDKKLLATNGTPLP

[15] = biological target: T5, Serine/threonine-protein kinase BRSK1 (Homo sapiens); settings: at 1 µM
[16] = biological target: T6, Serine/threonine-protein kinase BRSK2 (Homo sapiens) (UniProt Q8IWQ3); settings: at 0.1 µM
T6 sequence (whole entry): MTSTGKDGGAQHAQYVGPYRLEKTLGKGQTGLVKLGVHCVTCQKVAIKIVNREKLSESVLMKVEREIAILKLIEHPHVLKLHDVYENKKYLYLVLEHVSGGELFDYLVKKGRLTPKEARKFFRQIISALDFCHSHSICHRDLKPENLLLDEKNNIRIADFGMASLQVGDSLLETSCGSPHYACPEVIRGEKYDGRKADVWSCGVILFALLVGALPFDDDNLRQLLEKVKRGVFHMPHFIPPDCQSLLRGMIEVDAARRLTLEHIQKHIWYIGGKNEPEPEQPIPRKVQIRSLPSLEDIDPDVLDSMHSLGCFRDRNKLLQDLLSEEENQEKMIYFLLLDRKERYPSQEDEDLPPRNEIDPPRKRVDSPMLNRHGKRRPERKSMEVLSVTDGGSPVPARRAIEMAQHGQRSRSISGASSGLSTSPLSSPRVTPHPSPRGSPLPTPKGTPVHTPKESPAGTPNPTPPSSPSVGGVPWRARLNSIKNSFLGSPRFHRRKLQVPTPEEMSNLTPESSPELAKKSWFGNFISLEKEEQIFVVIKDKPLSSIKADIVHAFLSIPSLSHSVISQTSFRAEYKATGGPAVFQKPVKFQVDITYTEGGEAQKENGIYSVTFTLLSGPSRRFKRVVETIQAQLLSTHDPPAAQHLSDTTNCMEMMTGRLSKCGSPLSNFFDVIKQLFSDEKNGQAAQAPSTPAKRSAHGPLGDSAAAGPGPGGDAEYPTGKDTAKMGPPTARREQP

[17] = biological target: T6, Serine/threonine-protein kinase BRSK2 (Homo sapiens); settings: at 1 µM
[18] = biological target: Calcium/calmodulin-dependent protein kinase type 1D (Homo sapiens) (UniProt Q8IU85); settings: at 0.1 µM
[19] = biological target: Calcium/calmodulin-dependent protein kinase type 1D (Homo sapiens) (UniProt Q8IU85); settings: at 1 µM
[20] = biological target: Calcium/calmodulin-dependent protein kinase type II subunit alpha (Homo sapiens) (UniProt Q9UQM7); settings: at 0.1 µM;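 further: reported values are averages (mean inhibition of CAMK2A)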
Calcium/calmodulin-dependent protein kinase type II subunit alpha (Homo sapiens), sequence (Q9UQM7 whole entry): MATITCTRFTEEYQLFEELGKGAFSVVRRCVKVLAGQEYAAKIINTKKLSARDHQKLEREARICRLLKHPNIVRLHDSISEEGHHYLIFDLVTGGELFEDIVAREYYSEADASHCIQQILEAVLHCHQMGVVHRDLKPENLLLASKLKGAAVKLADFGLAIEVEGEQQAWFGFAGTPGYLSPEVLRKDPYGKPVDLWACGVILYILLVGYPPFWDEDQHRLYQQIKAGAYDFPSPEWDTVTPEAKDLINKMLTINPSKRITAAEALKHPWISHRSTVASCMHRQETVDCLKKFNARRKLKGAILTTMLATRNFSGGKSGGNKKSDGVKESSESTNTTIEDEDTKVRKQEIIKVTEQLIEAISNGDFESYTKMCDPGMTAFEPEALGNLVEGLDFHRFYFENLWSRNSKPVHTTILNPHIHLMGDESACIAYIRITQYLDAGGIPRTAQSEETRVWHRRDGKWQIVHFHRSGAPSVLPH

Ribosomal protein S6 kinase alpha-6 (Homo sapiens), sequence (Q9UK32 whole entry): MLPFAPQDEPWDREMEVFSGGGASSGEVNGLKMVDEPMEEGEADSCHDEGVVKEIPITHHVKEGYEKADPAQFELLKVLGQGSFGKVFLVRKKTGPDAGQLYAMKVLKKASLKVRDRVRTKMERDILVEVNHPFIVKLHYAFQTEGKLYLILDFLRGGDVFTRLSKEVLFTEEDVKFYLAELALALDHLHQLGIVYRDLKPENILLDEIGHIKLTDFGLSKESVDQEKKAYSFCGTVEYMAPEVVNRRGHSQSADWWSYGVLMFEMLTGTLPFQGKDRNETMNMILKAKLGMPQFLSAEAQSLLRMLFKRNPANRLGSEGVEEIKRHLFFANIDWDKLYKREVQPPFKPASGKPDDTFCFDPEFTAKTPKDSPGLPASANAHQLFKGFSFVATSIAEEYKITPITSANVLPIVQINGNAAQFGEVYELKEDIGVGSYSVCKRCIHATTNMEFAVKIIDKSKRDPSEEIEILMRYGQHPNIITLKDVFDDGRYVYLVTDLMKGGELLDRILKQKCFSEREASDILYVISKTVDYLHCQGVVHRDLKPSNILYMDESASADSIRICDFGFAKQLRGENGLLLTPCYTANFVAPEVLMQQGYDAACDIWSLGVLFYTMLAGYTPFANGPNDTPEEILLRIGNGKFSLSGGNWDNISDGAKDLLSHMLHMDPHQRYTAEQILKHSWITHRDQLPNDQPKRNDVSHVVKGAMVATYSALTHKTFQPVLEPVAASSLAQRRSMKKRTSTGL
5'-AMP-activated protein kinase catalytic subunit alpha-2 (Homo sapiens), sequence (P54646 whole entry, looked up): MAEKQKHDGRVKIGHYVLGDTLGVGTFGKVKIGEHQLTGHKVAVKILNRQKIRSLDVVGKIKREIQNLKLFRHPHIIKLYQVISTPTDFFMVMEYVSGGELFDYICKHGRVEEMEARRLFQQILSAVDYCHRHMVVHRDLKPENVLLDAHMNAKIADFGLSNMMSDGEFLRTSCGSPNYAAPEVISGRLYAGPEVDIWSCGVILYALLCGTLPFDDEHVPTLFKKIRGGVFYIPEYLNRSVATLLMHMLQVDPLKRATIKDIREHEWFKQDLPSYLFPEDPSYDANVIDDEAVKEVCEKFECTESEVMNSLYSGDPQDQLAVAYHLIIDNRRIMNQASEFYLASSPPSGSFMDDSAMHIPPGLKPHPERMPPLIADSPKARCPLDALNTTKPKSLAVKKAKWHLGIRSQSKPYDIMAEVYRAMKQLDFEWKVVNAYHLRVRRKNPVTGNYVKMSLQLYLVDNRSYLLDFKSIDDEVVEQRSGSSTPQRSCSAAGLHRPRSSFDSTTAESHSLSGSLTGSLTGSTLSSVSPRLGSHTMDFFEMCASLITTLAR
Calcium/calmodulin-dependent protein kinase type 1D (Homo sapiens), sequence (Q8IU85 whole entry, looked up): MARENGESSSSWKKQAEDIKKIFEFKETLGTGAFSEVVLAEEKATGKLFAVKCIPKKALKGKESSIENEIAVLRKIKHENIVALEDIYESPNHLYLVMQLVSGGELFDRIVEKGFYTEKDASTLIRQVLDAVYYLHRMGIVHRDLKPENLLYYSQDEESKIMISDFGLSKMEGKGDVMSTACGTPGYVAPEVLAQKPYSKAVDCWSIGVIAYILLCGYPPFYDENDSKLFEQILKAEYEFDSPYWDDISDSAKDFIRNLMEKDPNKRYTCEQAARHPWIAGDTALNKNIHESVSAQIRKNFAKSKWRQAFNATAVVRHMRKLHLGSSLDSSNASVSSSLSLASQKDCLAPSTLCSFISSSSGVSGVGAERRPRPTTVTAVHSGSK
5'-AMP-activated protein kinase catalytic subunit alpha-1 (Homo sapiens), sequence (Q13131 whole entry, looked up): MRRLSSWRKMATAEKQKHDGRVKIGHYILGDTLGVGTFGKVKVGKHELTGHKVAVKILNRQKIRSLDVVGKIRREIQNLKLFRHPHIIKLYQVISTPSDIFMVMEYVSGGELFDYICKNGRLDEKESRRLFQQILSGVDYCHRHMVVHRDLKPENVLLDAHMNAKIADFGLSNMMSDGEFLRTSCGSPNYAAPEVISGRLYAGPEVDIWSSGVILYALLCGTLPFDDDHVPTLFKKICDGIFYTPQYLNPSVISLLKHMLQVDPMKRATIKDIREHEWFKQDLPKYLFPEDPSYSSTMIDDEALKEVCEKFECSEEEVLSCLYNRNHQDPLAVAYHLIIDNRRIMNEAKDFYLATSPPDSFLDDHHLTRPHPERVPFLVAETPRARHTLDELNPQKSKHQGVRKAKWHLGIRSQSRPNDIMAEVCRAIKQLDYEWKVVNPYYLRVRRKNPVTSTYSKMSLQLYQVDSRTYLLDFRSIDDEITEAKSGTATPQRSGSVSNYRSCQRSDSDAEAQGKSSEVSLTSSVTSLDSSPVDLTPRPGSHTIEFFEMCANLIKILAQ

Row | SMILES | inhibition [1] [%] | inhibition [2] [%] | inhibition [3] [%] | inhibition [4] [%] | inhibition [5] [%] | inhibition [6] [%] | inhibition [7] [%] | inhibition [8] [%] | inhibition [9] [%] | inhibition [10] [%] | inhibition [11] [%] | inhibition [12] [%] | inhibition [13] [%] | inhibition [14] [%] | inhibition [15] [%] | inhibition [16] [%] | inhibition [17] [%] | inhibition [18] [%] | inhibition [19] [%] | inhibition [20] [%]
1 | Oc1cccc(-c2nc(-c3ccccc3)[nH]c2-c2ccncc2)c1 | 2.67 | 0.98 | 4.8 | 1.32 | 4.97 | 3.71 | 1.35 | 2.62 | 3.13 | 3.23 | 4.6 | 0.46 | 2.27 | -0.48 | 1.89 | 1.98 | 4.34 | 0.26 | 1.01 | 3.36
2 | CS(=O)(=O)Nc1cccc(-c2ccc3c(NC(=O)C4CC4)n[nH]c3c2)c1 | 1.64 | 1.2 | 1.36 | 0.93 | -0.04 | 1.19 | -0.96 | 1.97 | 1.56 | -0.32 | 6.02 | -0.11 | 1.95 | 3.46 | 18.7 | 2.32 | 19.1 | 2.26 | 1.87 | 7.84
3 | CN1CCN(C(=O)c2ccc(NC(=O)Nc3ccc(N(C)c4ccnc(Nc5ccc(CS(C)(=O)=O)cc5)n4)cc3)cc2)CC1 | 5.11 | 0.94 | 3.35 | 1.96 | 7.04 | 2.75 | 1.79 | 2.09 | 5.52 | 3.27 | 7.01 | 0.11 | 44.5 | 0.56 | 2.28 | 0.38 | 7.68 | 0.6 | 2.18 | 1.63
4 | COc1cccc(-n2ncc3c(N/N=C/c4ccc(S(C)(=O)=O)cc4)ncnc32)c1 | 3.2 | 3.81 | 10.1 | 6.74 | 4.33 | -0.55 | 2.6 | 1.41 | 2 | 3.56 | 4.43 | 14.7 | 37.4 | 13.7 | 52.5 | 20.1 | 60.8 | 0.78 | 0.51 | -0.15
5 | N#Cc1cccc(Nc2nccc(-c3cnn4ncccc34)n2)c1 | 8.8 | 2.22 | 10.4 | 4.89 | 5.14 | 5.14 | 7.33 | 2.67 | 10.4 | 2.03 | 12.5 | 38.5 | 73.4 | 0.94 | 7.19 | 2.94 | 12.1 | -0.83 | 3.54 | 7.55
6 | NC(=O)c1cccc(Nc2nccc(Nc3cccc(F)c3)n2)c1 | 6.03 | 0.89 | -0.08 | 3.63 | 3.3 | 0.73 | -1.45 | -0.48 | 3.96 | 1.99 | 3.97 | 23 | 58.2 | 1.64 | 7.42 | 0.1 | 8.9 | 0.4 | 3.1 | 2.84
7 | COc1cccc(-n2nc(C)c3c(N/N=C(\C)c4ccncc4)ncnc32)c1 | 0.03 | -0.15 | 0.8 | 1.28 | 5.85 | 0.38 | 0.52 | -0.66 | 0.55 | 2.15 | 1.4 | 3.11 | 2.97 | 0.77 | -2.02 | -0.07 | 0.93 | -0.6 | 2.19 | -1.72
8 | Nc1nccc(-c2c(-c3ccc(F)cc3)ncn2CCCN2CCOCC2)n1 | 3.56 | 1.7 | 5.95 | 0.32 | 6.95 | 3.43 | 3.38 | 3.37 | 3.19 | 3.33 | 4.51 | 3.4 | -1.7 | 0.99 | -1.18 | 0.6 | 1.72 | 0.27 | -0.53 | 2.67
9 | COc1ccc2ncnc(Nc3ccc(OCc4ccccc4)cc3)c2c1 | 0.55 | 0.21 | 4.55 | -1.08 | -0.13 | 2.62 | 2.59 | 2.15 | 1.44 | 0.53 | 2.09 | 0.25 | -1.38 | -0.52 | 0.79 | 2.22 | 1.79 | 0.63 | 1.33 | 0.65
10 | [O-][S+]1CCN(Cc2ccc(-c3ccc4ncnc(Nc5ccc(OCc6ccccc6)c(Cl)c5)c4c3)o2)CC1 | -0.67 | 2.48 | 1.69 | -2.36 | 1.12 | 0.45 | 1.38 | 0.09 | 1.19 | 2.56 | 1.22 | -2.45 | -2.99 | 0.95 | 0.18 | 1.49 | 2.79 | -0.14 | 0.11 | -0.84
11 | NS(=O)(=O)c1cccc(-c2cc3ccncc3cc2OCc2ccccc2)c1 | 3.01 | 3.46 | 3.63 | 5.08 | 6.91 | 9.81 | 1.63 | 4.1 | 5.8 | -0.75 | 7.06 | 8.52 | 11.3 | 3.31 | 3.45 | 2.26 | 3.2 | 0.47 | 0.96 | 4.23
